Screening data (PubChem)
NSD2 HMT inh – NSD2 histone methyltransferase inhibitors, primary screen, biochemical, AlphaScreen, single concentration, set 2. NSD2 peptide methylation, 120 min. inhibition, % at 12.5 µM. 310,000 tested, 0.54% active. AID 743445, 2014; in the data active means inhibition above about 50%
ALR inh – inhibitors of human ALR sulfhydryl oxidase, primary screen, biochemical, H2O2 detection, HRP-luminol luminescence, single point. FAD-linked sulfhydryl oxidase ALR (Homo sapiens), P55789. inhibition, % (concentration not given with the values). 290,000 tested, 3.8% active. purified ALR, DTT oxidation;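 active means mean replicate inhibition above about 79%, with every replicate also reaching it, limit read from the data; inconclusive means only one of the two criteria met; inactive means mean below limit and not every replicate reaching it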
CDK5 inh – inhibitors of human CDK5/p35 kinase, primary screen, biochemical, single concentration; Recombinant CDK5/p35, ADP-Glo luminescence, 60 min; 330,000 tested, 0.01% active; Cyclin-dependent kinase 5 (Homo sapiens) + Cyclin-dependent kinase 5 activator 1 (Homo …; AID 488839, 2010; inhibition, % at 10 µM;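 active means highest replicate inhibition of at least 50% and at least 75% of replicates reaching 50%; inconclusive means only one of the two criteria met; inactive means both criteria failed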;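 further: plate controls were DMSO neutral control for no effect and GW8510 at 10 µM for full effect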
Target sequence (Q00535 whole entry, looked up): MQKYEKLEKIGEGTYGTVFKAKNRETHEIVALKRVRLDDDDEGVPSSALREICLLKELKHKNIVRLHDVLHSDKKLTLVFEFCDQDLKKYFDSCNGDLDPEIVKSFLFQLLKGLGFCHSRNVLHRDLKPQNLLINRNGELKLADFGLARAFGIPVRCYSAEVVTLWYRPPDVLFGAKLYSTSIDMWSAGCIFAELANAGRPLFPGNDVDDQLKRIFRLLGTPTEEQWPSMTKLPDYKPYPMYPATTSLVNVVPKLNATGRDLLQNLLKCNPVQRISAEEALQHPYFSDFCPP
Target sequence (Q15078 whole entry, looked up): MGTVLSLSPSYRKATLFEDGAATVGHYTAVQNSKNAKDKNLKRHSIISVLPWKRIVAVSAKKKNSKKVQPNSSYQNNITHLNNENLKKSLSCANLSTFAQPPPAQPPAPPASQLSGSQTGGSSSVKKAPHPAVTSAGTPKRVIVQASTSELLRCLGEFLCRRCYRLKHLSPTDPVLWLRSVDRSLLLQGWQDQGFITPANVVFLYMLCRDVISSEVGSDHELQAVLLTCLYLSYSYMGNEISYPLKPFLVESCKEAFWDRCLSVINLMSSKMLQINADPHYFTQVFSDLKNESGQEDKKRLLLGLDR
Mot1-301 SUMO – yeast Mot1-301 growth rescue at high temperature, primary screen, SUMOylation pathway inhibitor project, S. cerevisiae, ATP luminescence, 38.5C. S. cerevisiae Mot1-301 growth rescue; percent above DMSO median, 100 means doubled. growth rescue, % at 18.8 µM. 320,000 tested, 1% active;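 active means every valid replicate shows activation above 250% relative to neutral control wells; inactive means the rest, any valid replicate at or below 250%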;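 further: OY570 slx delta 5 strain wells were the positive control but not used for scaling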
CASP6 VEID inh – human caspase-6 inhibitors, primary screen, biochemical, VEID-R110 fluorescence, single point, set 2; P55212; purified caspase-6, Z-VEID-R110 cleavage fluorescence; inhibition, % at 12.5 µM; 350,000 tested, 0.53% active; AID 686996, 2013;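 active means mean inhibition across replicates at least about 35%, with every replicate also reaching that limit, limit read from the data; inconclusive means only one of the two criteria met; inactive means neither criterion met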;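 further: 0% = median of neutral control wells and 100% = no fluorescence left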
Glyco luc inh – increase of ERlucT glycosylation luciferase signal, primary screen, N-linked glycosylation inhibitor project, D54 ERlucT cells, luminescence, set 2; 360,000 tested, 0.23% active; AID 588692, 2011; D54 ERlucT glycosylation luciferase reporter, 24 h; percent of 100 nM tunicamycin response; reporter increase, % at 12.5 µM;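 active means mean luciferase reporter signal, scaled so untreated is 0 and the glycosylation-blocking control 100, at or above a set limit in every replicate; inconclusive means mean reaches the limit but not every replicate does; inactive means mean below the limit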;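 further: luciferase carries N-glycosylation sites so blocking glycosylation raises the light; 0% = median of neutral control wells and 100% = median of 100 nM tunicamycin wells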
* marks the source's active call; other numbers are inactive results; ? = inconclusive; / = not tested or not shown. Rows were chosen to be rich in hits. Some 3.9% of all compounds tested hit in one or more screens of this group.

SMILES	NSD2 HMT inh	ALR inh	CDK5 inh	Mot1-301 SUMO	CASP6 VEID inh	Glyco luc inh
CC(=O)c1c(-c2ccccc2)[nH]c2ccccc12	-8	-9	0	-9	0	7
COc1ccccc1NC(=O)Nc1ncccc1C	0	98*	0	-4	/	2
COc1ccc(CNc2ccc(Cl)cc2)cc1Cn1ccnc1	9	/	2	-1	-2	-2
CC(=O)NC1C(=O)N=C(SCC(=O)Nc2sc3c(c2C#N)CCCCCC3)NC1=O (configuration not stated)	2	99*	1	50	3	2
COc1ccccc1NC(=O)c1c(NC(=O)CCC(=O)O)sc2c1CCCCC2	31	98*	2	7	15	2
COc1ccc(-c2nc(CS(=O)CC(=O)NCc3ccc4c(c3)OCO4)c(C)o2)cc1OC (configuration not stated)	/	99*	-3	-6	4	4
O=C(CCC1CCCCC1)Nc1ccccc1O	-1	91*	-1	7	/	-2
O=C(CSc1nc(=O)n2ccccc2n1)Nc1cccc2ccccc12	0	/	-1	-3	-2	1
Nc1nnc(SCC(=O)c2ccc([N+](=O)[O-])cc2)s1	-1	98*	-1	198	9	2
COC(=O)CCc1c(C)c(C(=O)c2ccc(F)cc2)c2ccccn12	-1	-41	-3	-2	0	-1
N=C1/C(=C/c2cccs2)C(=O)N=C2SN=C(SCc3ccccc3)N12	10	96*	-1	16	/	-1
COC(=O)c1[nH]c2ccc(C)cc2c1NC(=O)Nc1ccccc1OC	-1	97*	-2	-1	/	12
O/N=C/c1cccn1-c1ccc(O)cc1	3	99*	3	73	/	0
CN(CC(=O)NCc1ccc(F)cc1)S(=O)(=O)c1cccc2nsnc12	3	-1	2	93	/	1
O=C(C[C@@H]1C/C=C/CC[C@H](Cc2ccc(F)cc2)C(=O)OC[C@@H](Cc2ccccc2)NC1=O)N[C@H](CO)Cc1ccccc1	/	-8	0	-8	/	126*
O=C(C[C@H]1CC[C@@H]2[C@H](COC[C@H](O)CN2C(=O)c2ccc(F)cc2)O1)N1CCOCC1	/	/	/	/	-1	/
COc1cccc(CN2CCc3[nH]c(=S)[nH]c(=O)c3C2)c1	2	40	1	30	41*	3
CC(=O)/C(=N/Nc1ccccc1C)N1CCOCC1	-4	0	1	20	/	2
COc1ccc(/C=N/Nc2ccccn2)cc1OC	7	99*	0	88	-2	0
O=C(N/N=C/c1ccc(O)cc1)c1csc2ccccc12	1	98*	0	-17	/	2
O=C(NNC(=S)Nc1ccc(Cl)c(Cl)c1)c1cccc([N+](=O)[O-])c1	-15	98*	/	-9	6	1
C[C@@H]1CCCCO[C@@H](CN(C)S(=O)(=O)c2cn(C)cn2)[C@H](C)CN([C@@H](C)CO)C(=O)c2cc(NS(C)(=O)=O)ccc2O1	/	/	/	/	2	/
OC1C=CSc2nc3ccccc3n21 (configuration not stated)	1	86*	-2	-3	/	4
C[C@@H]1CN([C@@H](C)CO)C(=O)c2ccccc2-c2ccccc2CO[C@H]1CN(C)S(=O)(=O)c1ccc(C(F)(F)F)cc1	/	/	/	/	0	/
COc1cc(/C=C2\CCCc3c2nc2ccccc2c3C(=O)O)cc(OC)c1O	2	99*	0	-15	-1	0
SMILES	NSD2 HMT inh	ALR inh	CDK5 inh	Mot1-301 SUMO	CASP6 VEID inh	Glyco luc inh
Cc1nnc2sc(SCc3cccc(Cl)c3)nn2c1=O	-3	100*	-1	3	0	5
Cc1ccc(C(=O)OCC(=O)Nc2ccc(N3CCOCC3)cc2)cc1	-1	/	-1	/	-8	1
C=CCn1c(SCC(N)=O)nnc1-c1cc(Br)ccc1O	0	97*	1	-12	3	4
COc1ccc(NC(=O)Nc2ccc3c(c2)C(=O)N([C@H](C)CO)C[C@@H](C)[C@H](CN(C)C)OCCCC[C@@H](C)O3)cc1	/	/	/	/	-2	/
O=C(C[C@@H]1CC[C@@H]2[C@H](COC[C@H](O)CN2C(=O)Nc2ccc(Cl)cc2)O1)N1CCCCC1	/	/	/	/	0	/
COCCNC(=S)NCc1ccc2[nH]c3c(c2c1)CCCC3	/	94*	0	11	18	-8
Cc1nn2c(N3CCOCC3)cc(C(C)C)nc2c1-c1ccccc1	-9	-3	1	10	0	1
Cc1ccc(-c2nc(CS(=O)(=O)CC(=O)NCCCN3CCN(C)CC3)c(C)o2)cc1	/	-32	0	-4	-25	5
COc1ccc(C(C(=O)NC2CCCC2)N(C(=O)c2ccco2)c2ccc(OC)c(OC)c2)cc1 (configuration not stated)	-2	-16	0	139	/	1
COc1ccc(-c2cn(-c3ccc(C)cc3C)c(=S)[nH]2)cc1OC	0	17	3	-16	-2	2
COc1ccc2nc(NC(=O)Nc3ccccc3OC)sc2c1	-1	-13	0	17	2	3
C[C@H]1CCCCO[C@H](CN(C)S(=O)(=O)c2cn(C)cn2)[C@@H](C)CN([C@@H](C)CO)C(=O)c2cc(NC(=O)c3ccccc3)ccc2O1	/	/	/	/	1	/
C[C@@H]1CN([C@H](C)CO)C(=O)c2cc(NS(=O)(=O)c3ccccc3)ccc2O[C@@H]1CN(C)S(=O)(=O)c1cn(C)cn1	/	/	/	/	3	/
CC(C)c1ccc(NCCC(=O)c2cccs2)cc1	1	/	2	37	/	-8
Cc1ccc(-n2c(-c3ccc(Cl)cc3)n[nH]c2=S)c(C)c1	2	87*	3	-1	7	0
C[C@H](NC(=O)C[C@H]1C=C[C@H](NC(=O)CN2CCOCC2)[C@@H](CO)O1)c1ccccc1	/	/	/	/	-3	/
CC(C)CCOCC(O)CCC(=O)NNC(=S)Nc1ccccc1 (configuration not stated)	-3	55	0	-11	0	3
O=C(Cc1cccs1)Nc1ccc(Cl)cc1	3	-9	1	34	/	-1
CCOC(=O)CSC1=NC(=O)/C(=C\c2ccc(Cl)cc2)S1	-7	99*	1	51	/	9
Cc1ccc(CC#N)c(-c2c(CC#N)ccc(C)c2C)c1C	-4	/	/	/	0	-9
